Measurements: PubChem BioAssay (NCATS)
Inconclusive results are not listed. A call without a number means that no potency is given here. Activity calls are given as the source filed them. Calls come from the whole dose curve.

Test: Primary qHTS to identify inhibitors of SARS-CoV-2 cell entry (AID 1645846); note: nearly all actives have a fitted effect of over 45% in size
Details: SARS-CoV-2 pseudovirus cell entry assay, luminescence; activity change, negative = inhibition: at 57.1 µM (top of the series) unless noted; series mostly up to 57.1 µM
Outline: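 HEK293 cells stably expressing human ACE2, pre-treated 1 h with compound, then infected with MLV particles pseudotyped with Wuhan-Hu-1 spike (C-terminal 19-aa truncation). Luciferase luminescence after 48 h at 37 °C, normalised to spike PP and bald PP.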
In the case of `COc1c2c(cc3c1OCO3)CCN(C)C2`, the activity change, negative = inhibition is reported as -9.9%.
With `C[C@]12CCC(=O)C=C1CC[C@@H]1[C@@H]2CC[C@]2(C)C(=O)CC[C@@H]12` the Potency was “inactive”.
In the case of `O=P1(N(CCCl)CCCl)NCCCO1` (stereo not drawn), the Potency is reported as “inactive”.
